Results taken from the supplement of paper PMC10849652.
Of roughly 7,900 targets only a part is listed; those with a hit were picked by preference. About 0.6% of all pairs of compound and target were hits.

These targets were tested with c1cn2cc(-c3ccc4cn[nH]c4c3)nc(Nc3ccc(N4CCOCC4)cc3)c2n1 [entospletinib] (assay: log2 fold change, soluble protein after heating vs DMSO (PISA); higher = thermal stabilisation; K562 cells, 10 uM, 30 min; active = over 0.2 and 3.5 SD of the protein, either way, in both replicates (recomputed)).
Summary of the method: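 Aliquots of K562 cells (2×10^6 cells/mL) treated with 10 μM compound for 30 min were heated for 3 min over 48°C-58°C. After pooling and extraction in PBS with 0.5% NP-40 at 4°C, soluble protein from a 21,000xg, 90 min spin was quantified by TMTpro 16plex LC-MS/MS with channel sums equalised. Thermal stability is expressed against control samples, from duplicates, as a log2 fold change.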

Chain of UniProt Q9UHC9 (Q9UHC9 whole entry, looked up): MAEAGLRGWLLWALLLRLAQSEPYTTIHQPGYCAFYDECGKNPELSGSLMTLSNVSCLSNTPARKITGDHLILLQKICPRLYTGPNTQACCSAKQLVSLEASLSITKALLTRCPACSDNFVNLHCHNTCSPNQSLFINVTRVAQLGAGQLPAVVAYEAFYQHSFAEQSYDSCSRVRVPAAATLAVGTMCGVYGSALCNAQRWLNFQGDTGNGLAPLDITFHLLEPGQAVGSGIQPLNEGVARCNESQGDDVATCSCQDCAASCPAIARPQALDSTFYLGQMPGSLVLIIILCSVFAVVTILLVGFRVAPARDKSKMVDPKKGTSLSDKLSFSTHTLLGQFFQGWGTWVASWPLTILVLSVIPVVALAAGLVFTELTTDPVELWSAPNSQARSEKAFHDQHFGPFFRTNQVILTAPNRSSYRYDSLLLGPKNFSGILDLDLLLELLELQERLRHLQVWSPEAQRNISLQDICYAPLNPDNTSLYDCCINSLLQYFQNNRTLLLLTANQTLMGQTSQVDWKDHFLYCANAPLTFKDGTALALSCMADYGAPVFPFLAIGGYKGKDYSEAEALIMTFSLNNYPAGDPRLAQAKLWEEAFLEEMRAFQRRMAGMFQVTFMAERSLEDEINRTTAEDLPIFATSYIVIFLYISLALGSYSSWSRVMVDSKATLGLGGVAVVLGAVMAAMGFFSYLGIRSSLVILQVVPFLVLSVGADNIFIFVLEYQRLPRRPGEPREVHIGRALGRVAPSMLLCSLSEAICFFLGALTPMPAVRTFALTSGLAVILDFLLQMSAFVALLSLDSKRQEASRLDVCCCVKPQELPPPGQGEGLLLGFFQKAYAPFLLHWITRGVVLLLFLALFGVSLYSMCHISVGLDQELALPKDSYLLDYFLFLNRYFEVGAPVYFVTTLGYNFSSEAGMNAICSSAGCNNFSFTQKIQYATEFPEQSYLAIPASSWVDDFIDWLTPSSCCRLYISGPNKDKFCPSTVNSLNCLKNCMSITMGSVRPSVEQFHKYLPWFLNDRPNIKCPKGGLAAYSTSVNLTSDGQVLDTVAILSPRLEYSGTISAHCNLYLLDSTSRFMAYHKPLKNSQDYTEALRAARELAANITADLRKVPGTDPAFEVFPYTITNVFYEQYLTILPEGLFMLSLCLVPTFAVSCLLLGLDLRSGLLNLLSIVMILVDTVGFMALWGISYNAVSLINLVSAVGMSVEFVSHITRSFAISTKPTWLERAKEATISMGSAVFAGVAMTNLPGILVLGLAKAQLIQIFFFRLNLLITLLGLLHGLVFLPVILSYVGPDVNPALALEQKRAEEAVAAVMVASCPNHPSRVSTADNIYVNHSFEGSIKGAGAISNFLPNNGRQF
Chain of UniProt Q8N573 (Q8N573 whole entry, looked up): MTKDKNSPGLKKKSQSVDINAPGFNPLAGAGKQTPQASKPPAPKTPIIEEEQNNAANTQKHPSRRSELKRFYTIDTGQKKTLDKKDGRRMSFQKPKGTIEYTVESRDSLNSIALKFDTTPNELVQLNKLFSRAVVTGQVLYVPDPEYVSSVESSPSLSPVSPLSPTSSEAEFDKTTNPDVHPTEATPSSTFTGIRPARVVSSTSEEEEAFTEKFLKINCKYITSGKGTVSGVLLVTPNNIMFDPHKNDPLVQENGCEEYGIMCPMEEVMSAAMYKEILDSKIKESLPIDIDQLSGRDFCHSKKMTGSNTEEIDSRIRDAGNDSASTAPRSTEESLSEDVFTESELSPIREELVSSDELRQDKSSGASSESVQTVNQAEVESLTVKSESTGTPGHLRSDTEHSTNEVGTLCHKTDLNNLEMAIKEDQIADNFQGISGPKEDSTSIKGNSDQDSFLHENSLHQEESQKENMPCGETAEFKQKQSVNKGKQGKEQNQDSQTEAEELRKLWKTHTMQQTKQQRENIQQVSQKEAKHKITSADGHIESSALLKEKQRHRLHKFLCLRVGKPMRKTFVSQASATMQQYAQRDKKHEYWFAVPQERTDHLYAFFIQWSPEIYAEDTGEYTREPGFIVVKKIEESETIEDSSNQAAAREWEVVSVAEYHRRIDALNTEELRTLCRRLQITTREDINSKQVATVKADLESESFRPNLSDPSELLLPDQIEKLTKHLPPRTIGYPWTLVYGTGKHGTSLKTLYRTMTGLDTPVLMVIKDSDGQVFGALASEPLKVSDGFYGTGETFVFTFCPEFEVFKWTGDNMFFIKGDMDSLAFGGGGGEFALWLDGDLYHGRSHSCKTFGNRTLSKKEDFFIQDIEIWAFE
Chain of UniProt Q15102 (Q15102 whole entry, looked up): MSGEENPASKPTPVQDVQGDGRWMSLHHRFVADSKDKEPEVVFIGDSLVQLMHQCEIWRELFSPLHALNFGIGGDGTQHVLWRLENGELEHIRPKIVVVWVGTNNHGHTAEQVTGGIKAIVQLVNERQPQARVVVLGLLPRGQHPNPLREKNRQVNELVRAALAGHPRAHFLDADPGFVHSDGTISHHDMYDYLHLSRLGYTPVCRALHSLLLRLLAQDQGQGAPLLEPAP
Chain of UniProt Q68DK7 (Q68DK7 whole entry, looked up): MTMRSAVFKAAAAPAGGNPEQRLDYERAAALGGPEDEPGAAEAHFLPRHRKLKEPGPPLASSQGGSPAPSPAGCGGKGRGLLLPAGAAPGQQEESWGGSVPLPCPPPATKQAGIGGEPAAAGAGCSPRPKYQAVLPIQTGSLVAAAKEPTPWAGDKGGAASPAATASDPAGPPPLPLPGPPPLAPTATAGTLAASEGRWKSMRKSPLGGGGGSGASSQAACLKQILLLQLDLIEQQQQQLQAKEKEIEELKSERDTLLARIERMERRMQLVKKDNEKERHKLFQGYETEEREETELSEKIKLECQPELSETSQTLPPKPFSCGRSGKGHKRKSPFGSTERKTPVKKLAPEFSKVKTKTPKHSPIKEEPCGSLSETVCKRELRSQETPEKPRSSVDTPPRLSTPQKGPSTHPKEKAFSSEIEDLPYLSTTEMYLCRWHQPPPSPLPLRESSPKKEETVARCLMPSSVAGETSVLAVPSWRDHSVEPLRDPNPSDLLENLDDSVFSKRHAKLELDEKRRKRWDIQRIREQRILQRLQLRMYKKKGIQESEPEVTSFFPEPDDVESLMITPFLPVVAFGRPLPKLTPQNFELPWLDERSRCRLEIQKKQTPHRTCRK
Chain of UniProt Q13153 (Q13153 whole entry, looked up): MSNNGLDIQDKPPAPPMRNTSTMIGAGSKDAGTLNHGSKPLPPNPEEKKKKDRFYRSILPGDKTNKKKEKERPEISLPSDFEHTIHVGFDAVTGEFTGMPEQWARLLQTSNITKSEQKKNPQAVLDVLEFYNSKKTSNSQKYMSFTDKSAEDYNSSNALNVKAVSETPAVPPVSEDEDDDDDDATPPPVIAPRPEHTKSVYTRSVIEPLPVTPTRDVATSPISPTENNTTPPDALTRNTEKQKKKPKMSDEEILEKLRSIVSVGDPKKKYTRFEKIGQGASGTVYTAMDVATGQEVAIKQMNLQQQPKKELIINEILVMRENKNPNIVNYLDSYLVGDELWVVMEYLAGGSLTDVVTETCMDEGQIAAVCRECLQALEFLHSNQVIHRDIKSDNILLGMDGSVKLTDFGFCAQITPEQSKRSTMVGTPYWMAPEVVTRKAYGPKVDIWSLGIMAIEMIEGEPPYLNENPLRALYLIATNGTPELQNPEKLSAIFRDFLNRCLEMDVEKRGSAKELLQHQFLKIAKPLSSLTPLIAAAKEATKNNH
Chain of UniProt O15460 (O15460 whole entry, looked up): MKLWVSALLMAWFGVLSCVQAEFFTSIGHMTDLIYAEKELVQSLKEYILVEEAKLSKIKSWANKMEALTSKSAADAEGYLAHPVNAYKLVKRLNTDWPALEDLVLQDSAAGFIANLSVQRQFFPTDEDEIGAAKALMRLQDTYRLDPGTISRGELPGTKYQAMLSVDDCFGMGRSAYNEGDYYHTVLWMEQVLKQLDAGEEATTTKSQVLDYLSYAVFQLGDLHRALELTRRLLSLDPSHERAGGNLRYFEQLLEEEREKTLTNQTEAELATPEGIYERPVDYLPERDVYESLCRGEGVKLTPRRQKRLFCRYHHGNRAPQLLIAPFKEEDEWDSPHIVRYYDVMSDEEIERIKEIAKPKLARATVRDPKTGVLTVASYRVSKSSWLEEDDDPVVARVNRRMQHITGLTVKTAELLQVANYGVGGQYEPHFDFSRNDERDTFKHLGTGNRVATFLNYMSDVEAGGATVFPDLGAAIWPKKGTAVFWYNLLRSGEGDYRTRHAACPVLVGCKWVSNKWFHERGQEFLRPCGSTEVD

log2 fold change, inactive:
OXR1 isoform 2 (UniProt Q8N573) 0.004
PAFAH1B3 (UniProt Q15102) 0
MRPL46 (UniProt Q9H2W6) 0.025
MRPS2 (UniProt Q9Y399) 0.059
MSL1 (UniProt Q68DK7) -0.078
MRPS12 (UniProt O15235) 0.15
NA, A0A096LPI6 0.027
MRPL47 (UniProt Q9HD33) -0.116
PAK1 isoform 2 (UniProt Q13153) -0.02
NPC1L1 (UniProt Q9UHC9) -0.007
P4HA2 (UniProt O15460) 0.021
